# Source: PubChem BioAssay (NCATS)
# Records with an inconclusive call do not appear. A number with no mark means an inactive call. Active and inactive are the calls of the source. Calls follow the shape of the dose curve; as a rule, active = well fitted inhibition curve with a large enough effect; inconclusive = small, poorly fitted or top-dose-only effect; inactive = no such curve, though single readings can be large or run the other way.
# Molecular target: Cytochrome P450 3A7 (Homo sapiens) (UniProt P24462)
# Experiment: Cytochrome P450 family 3 subfamily A member 7 (CYP3A7) small molecule antagonists: luciferase biochemical qHTS assay (AID 1963596); also: nearly all actives have a fitted effect of over 40% in size
# Settings: P450-Glo CYP3A7 enzyme luminescence, 1 h; series mostly up to 57.4 µM; activity change, negative = inhibition: at the top concentration
# Method in brief: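 P450-Glo luminescent assay: CYP3A7 enzyme converts a proluciferin substrate to luciferin, detected by luciferase reagent; light proportional to activity. Compounds in DMSO preincubated 10 min with enzyme-substrate mix at room temperature, then NADPH regeneration added for 1 h.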
# % is scaled to controls: 0 for no effect and ±100 for the full control effect; potency is read from the fitted curve at half-maximal effect.
# Sequence of Cytochrome P450 3A7 (Homo sapiens) (P24462 whole entry, looked up): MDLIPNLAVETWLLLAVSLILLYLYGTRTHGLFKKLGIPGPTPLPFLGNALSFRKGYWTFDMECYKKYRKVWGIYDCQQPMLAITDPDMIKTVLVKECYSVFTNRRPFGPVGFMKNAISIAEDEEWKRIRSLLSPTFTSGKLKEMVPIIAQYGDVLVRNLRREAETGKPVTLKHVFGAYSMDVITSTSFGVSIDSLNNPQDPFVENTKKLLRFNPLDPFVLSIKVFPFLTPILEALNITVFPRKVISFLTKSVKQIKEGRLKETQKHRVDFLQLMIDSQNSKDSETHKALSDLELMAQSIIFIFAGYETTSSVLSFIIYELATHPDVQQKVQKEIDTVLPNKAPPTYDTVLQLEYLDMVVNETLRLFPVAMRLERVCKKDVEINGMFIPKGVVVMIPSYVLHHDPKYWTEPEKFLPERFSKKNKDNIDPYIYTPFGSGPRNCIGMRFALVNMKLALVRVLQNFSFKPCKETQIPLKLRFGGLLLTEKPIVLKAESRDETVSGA
SMILES,"activity change, negative = inhibition",Potency
CC12CCC(CC1)C(C)(C)O2,1.11%,
Cn1c(=O)n(-c2ccc(C(C)(C)C#N)cc2)c2c3cc(C#Cc4cccnc4)ccc3ncc21,-14.9% [at 23.9 µM],
CCCN1CCC[C@@H](c2cccc(S(C)(=O)=O)c2)C1,4.03%,
CN1CCc2nc(C(=O)N[C@@H]3C[C@@H](C(=O)N(C)C)CC[C@@H]3NC(=O)C(=O)Nc3ccc(Cl)cn3)sc2C1,-7.57%,
CCCN1CCC(c2cccc(S(C)(=O)=O)c2)CC1,-0.353%,
COc1cc(N2CCOCC2)ccc1Nc1ncc(Cl)c(Nc2ccccc2NS(C)(=O)=O)n1,0%,
c1ccc(C(OC2CCN(CCCc3nn[nH]n3)CC2)c2ccccc2)cc1,-8.55%,
O=C(N[C@@H]1CCCc2c1cnn2-c1ccc(F)cc1F)c1ccccn1,0%,
COc1ccccc1N1CCN(CC[C@@](C)(C(=O)C2CCCCC2)c2ccccc2)CC1,0%,
CCN1CCC[C@@H]1CNC(=O)c1ccc2c(c1)NC(=O)c1cccc(C)c1S2,,20 µM (active)
CC(C)c1cc2c(N3CCN(C4=NCC(C)(C)S4)CC3)ncnc2s1,0%,
Cc1c(C(=O)Nc2ccc(N3CC(C)OC(C)C3)nc2)cccc1-c1ccc(OC(F)(F)F)cc1 (stereo not given),0.997%,
FC(F)(F)c1ccccc1-c1cc(C(F)(F)F)c2nc(C3=NOC4(CCCCC4)C3)[nH]c2c1,0%,
Cc1cc(NS(=O)(=O)c2ccc(N)cc2)no1,-4.12%,
C1N2CN3CN1CN(C2)C3,14.2%,
C[C@]12C=CC(=O)C=C1CC[C@@H]1[C@@H]2[C@@H](O)C[C@@]2(C)[C@H]1CC[C@]2(O)C(=O)COC(=O)CCC(=O)O,21.3%,
CC(C(=O)O)c1ccc(C(=O)c2cccs2)cc1 (stereo not given),-8.79%,
Clc1ccc2c(c1)C1=NCCN1c1c(-c3noc(C4CC4)n3)ncn1-2,0%,
N[C@@H](CC(=O)N1CCn2c(nnc2C(F)(F)F)C1)Cc1[nH]nc2c(F)c(F)ccc12,-9.09%,
COc1ccc(CN(CCN(C)C)c2ccccn2)cc1,-20.1%,

SMILES,"activity change, negative = inhibition",Potency
O=C(Cn1c2ccccc2c2nc3n(c(=O)c21)CCS3)N1CCCC1,-30%,
C[N+]1(CC2COC(c3ccccc3)(c3ccccc3)O2)CCCCC1 (stereo not given),-5.24% [at 23.9 µM],
CCc1cc2c(=O)c(-c3nc4ccccc4s3)coc2c(CN2CCCCC2)c1O,-14.9%,
O=C(O)CNC(=O)c1ccccc1I,-1.95%,
CC(CNS(=O)(=O)C(C)C)c1ccc(-c2ccc(C#N)cc2)cc1 (stereo not given),0%,
COC(=O)C(Cc1ccc(OCCn2c(=O)sc3cc(C(=O)c4ccccc4)ccc32)cc1)C(=O)OC,-14.2%,
CNC(C)C(=O)NC(C(=O)N1CCCC1C(=O)Nc1cccc2ncccc12)C(C)C (stereo not given),-21.2%,
COc1ccc(CCCN2CCC(COC(c3ccccc3)c3ccccc3)CC2)cc1,0%,
O=c1[nH]c(=O)c2[nH]c(=O)[nH]c2[nH]1,3.23% [at 11.5 µM],
COc1ccccc1-c1ccc(-c2cn(C(=O)N3CCCCC3Cc3ccccc3)nn2)cc1 (stereo not given),-14.7%,
CC1(c2nc3c(C(N)=O)cccc3[nH]2)CCCN1 (stereo not given),-4.53%,
CC(C)CCC(=O)CC1c2ccccc2C(=O)N1c1ccc2ccc(Cl)nc2n1 (stereo not given),-12.2%,
O=C(NCc1ccccc1)c1ccc2c(=O)n(-c3cccc(C(F)(F)F)c3)c(=S)[nH]c2c1,4.01%,
CN(C)C/C=C/C(=O)Nc1cccc(C(=O)Nc2ccc(Nc3nccc(-c4cccnc4)n3)cc2)c1,0%,
O=C(O)c1ccc[n+]([O-])c1,1.3%,
COc1cc(OC)c(NC(=O)c2ccc(Cc3cc4c(cc3C)C(C)(C)CCC4(C)C)o2)c(OC)c1,0%,
CC(C)(C)NCC(O)COc1cccc2c1CCCC2=O (stereo not given),-10.3%,
CN(C)c1nc(NC2CCC(NC(=O)c3ccc(F)c(F)c3)CC2)nc2ccccc12 (stereo not given),0%,
CC(CC(C#N)(c1ccccc1)C(C)C)N(C)C (stereo not given),-10.5%,
Nc1ccc(C(=O)Nc2ccccc2N)cc1,,17.4 µM (active)
